# From PubChem BioAssay AID651915 (Vanderbilt Specialized Chemistry Center, 2012)
# Active and inactive are the calls of the source. How the calls were made is not given here.
# Molecular target: Histone deacetylase 5 (Homo sapiens) (UniProt Q9UQL6)
# Assay: HDAC5 deacetylase inhibition, profiling panel, selectivity assay for E-cadherin restoration project, biochemical, human (AID 651915)
# Conditions: recombinant HDAC5, fluorogenic class2a substrate; series mostly up to 10 µM
# Chain of Histone deacetylase 5 (Homo sapiens) (Q9UQL6 whole entry, looked up): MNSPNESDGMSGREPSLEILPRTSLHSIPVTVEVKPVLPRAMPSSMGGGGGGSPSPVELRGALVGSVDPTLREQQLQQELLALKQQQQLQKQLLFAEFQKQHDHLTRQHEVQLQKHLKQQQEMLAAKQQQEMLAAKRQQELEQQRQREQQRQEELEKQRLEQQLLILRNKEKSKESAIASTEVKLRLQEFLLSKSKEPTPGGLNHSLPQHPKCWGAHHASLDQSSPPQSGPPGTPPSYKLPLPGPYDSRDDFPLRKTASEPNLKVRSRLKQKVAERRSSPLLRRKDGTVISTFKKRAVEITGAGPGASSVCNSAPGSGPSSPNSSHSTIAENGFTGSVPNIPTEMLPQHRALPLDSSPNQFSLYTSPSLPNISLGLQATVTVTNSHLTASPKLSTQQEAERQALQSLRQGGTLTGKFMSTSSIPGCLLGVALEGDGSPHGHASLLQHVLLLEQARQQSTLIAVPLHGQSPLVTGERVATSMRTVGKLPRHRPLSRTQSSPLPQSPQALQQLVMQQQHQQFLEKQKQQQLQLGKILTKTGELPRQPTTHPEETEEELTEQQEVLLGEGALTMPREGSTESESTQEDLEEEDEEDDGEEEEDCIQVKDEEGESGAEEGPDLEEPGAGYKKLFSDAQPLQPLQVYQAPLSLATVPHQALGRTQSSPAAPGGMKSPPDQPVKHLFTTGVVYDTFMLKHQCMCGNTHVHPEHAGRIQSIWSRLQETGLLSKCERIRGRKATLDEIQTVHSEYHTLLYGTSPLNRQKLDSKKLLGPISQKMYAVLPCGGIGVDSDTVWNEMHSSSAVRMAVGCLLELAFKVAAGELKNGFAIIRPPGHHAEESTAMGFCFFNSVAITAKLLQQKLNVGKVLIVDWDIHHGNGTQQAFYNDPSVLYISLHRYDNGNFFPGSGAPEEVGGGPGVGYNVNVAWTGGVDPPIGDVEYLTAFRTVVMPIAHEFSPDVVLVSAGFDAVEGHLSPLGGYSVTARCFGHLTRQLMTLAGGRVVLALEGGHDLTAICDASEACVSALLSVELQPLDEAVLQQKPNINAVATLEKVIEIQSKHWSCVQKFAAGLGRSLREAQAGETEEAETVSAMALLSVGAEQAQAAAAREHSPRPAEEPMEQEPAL
compound,measurement,value
O=C(NCCCNC(=O)c1ccc[nH]c1=O)c1cc(-c2ccccc2)on1,outcome,inactive
